Only some compounds are listed: those with a hit (about 1.8% of all), similar ones and a draw of the others.
RGS4 inh: blocks human RGS4-accelerated GTP hydrolysis | Potency, µM (titrated, usually from 114 µM), actives largely listed as inhibitors | P49798 | Transcreener GDP fluorescence polarization, RGS4-accelerated GTP hydrolysis | actives 0.039% (n = 390,000); also: nearly all actives have a fitted effect of over 75% in size
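MLSMR compounds (23 nl, pin-transferred) preincubated 10 min at room temperature with a 500nM (2x) first reagent, then RGS4 at 900nM (2x) plus Transcreener GDP mix added; fluorescence polarization (620/688 nm) read before and after 90 min at 30 °C.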
GCN5L2 inh: GCN5L2 (KAT2A) acetyltransferase inhibition; Q92830; GCN5L2 HAT assay, ThioGlo1 CoA-SH fluorescence; Potency, µM (highest dose often 58.9 µM), hits mostly inhibitors; actives 0.21% (n = 390,000); AID 504327
Target sequence (Q92830 whole entry, looked up): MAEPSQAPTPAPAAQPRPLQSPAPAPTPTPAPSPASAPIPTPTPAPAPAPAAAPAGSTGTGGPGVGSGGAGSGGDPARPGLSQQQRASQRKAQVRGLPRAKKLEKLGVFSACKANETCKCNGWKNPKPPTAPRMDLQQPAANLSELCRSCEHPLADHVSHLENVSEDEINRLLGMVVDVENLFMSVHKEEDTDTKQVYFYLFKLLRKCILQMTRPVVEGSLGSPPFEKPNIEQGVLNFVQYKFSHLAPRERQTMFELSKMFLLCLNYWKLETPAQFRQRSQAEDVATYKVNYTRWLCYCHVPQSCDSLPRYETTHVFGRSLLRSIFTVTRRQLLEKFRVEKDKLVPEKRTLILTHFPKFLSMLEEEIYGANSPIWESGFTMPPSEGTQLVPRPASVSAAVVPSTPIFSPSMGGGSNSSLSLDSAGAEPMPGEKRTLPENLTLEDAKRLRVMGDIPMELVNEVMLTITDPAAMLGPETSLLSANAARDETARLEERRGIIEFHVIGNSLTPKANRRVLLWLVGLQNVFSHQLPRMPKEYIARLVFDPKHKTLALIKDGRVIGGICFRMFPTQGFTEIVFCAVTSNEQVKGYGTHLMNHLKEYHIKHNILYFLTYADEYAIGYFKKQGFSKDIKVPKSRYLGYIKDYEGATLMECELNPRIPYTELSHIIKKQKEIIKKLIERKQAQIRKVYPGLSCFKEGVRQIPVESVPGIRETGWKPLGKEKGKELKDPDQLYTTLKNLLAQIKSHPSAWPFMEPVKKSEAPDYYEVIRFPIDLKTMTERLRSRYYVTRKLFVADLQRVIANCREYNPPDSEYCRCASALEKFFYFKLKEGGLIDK
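Enzyme at 20nM final was mixed with library compounds for 15 min at room temperature. Peptide H3(1-25) at 75uM, acetyl-CoA at 70uM and ThioGlo1 at 50uM were then added. Plates were read immediately and after 20 min (Ex340nm/Em540nm).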
PTHR1 ag: agonists of human PTHR1 parathyroid hormone receptor; Q03431; HEK293 GP2 PTHR1 cells, GloSensor cAMP luminescence, 1 h; Potency, µM (top dose mostly 115 µM), actives largely listed as activators; actives 0.075% (n = 410,000); AID 743266; also: nearly all actives have a fitted effect of over 55% in size
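HEK-293-derived GP2 cells expressing PTHR1 and a GloSensor cAMP reporter, 3,000/well, plated overnight, given luciferin plus IBMX (each 0.5 mM as added) for 1 h at 37 °C, then compound for 1 h at 37 °C. Luminescence was read after 15 min at room temperature.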
GLP-1R agonist: GLP-1 receptor (human) agonism | HEK293 GLP-1R CRE-luciferase, luminescence, 4-6 h; cells express a hypersensitive GLP-1R form | Potency, µM (titrated, usually from 45.6 µM), hits mostly activators | actives 0.007% (n = 380,000) | AID 624172
GLP1R cytotox: cytotoxic in the GLP-1 receptor inverse agonist counter-screen; AID 624418; actives 0.13% (n = 410,000); HEK293 cAMP-luciferase reporter cells, luminescence, 24 h; Potency, µM (titrated, usually from 38.3 µM), usual class: inhibitors;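 also: loss of luciferase light is scored as toxicity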
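Cells in DMEM/10% Nu serum/1% pen-strep, 1536-well format. Pre-incubated 12 h, dosed with 23 nL compound, incubated a further 24 h. Luciferase detection, 12 min at room temp, luminescence.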
GLP1R inv ag: acts as inverse agonist at human GLP-1 receptor; P43220; HEK293 GLP-1R CRE-luciferase, luminescence, 24 h; GLP-1R form is constitutively active; Potency, µM (top dose mostly 38.3 µM), hits mostly inhibitors; actives 1.6% (n = 410,000); also: nearly all actives have a fitted effect of over 55% in size
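Inverse agonism was detected as reduced cAMP-driven luciferase luminescence after 24 h compound treatment. The cells were HEK293 clones expressing constitutively active human GLP-1R with the reporter. Reporter-only and GPR119 cell lines served as counterscreen controls.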
Each line names hits and unclear results; the compound was inactive in the other large screens. Calls follow the shape of the dose curve; as a rule, active = well fitted curve in the direction sought with a large enough effect; inconclusive = small, poorly fitted or top-dose-only effect, or another doubt; inactive = no such curve, though single readings can be large; an effect the other way counts as inactive or inconclusive.

COc1ccccc1NC(=S)NCCSc1ccc(C)cc1	GLP1R cytotox inconclusive, GLP1R inv ag 11.2µM
N#CCC(=O)N/N=C\c1cccc(OC/C=C/c2ccccc2)c1	GLP1R inv ag 3.16µM
CCOC(=O)CN(C)C(=O)C1CC(CO[Si](C)(C)C(C)(C)C)=CN1C(=O)OC(C)(C)C (stereo not given)	none (no result: GCN5L2 inh, PTHR1 ag, GLP-1R agonist, GLP1R cytotox, GLP1R inv ag)
COc1ccc(CNC(=O)c2cn(Cc3ccccc3F)c(=O)s2)cc1	none (no result: RGS4 inh, GCN5L2 inh)
Cc1cc(C)cc(Nc2cc(C(=O)NCCCN(Cc3ccccc3)C(C)C)c3ccccc3n2)c1	GLP1R cytotox inconclusive, GLP1R inv ag 5.62µM (no result: GLP-1R agonist)
CN(Cc1ccccc1)C(=O)CN1CCN(S(=O)(=O)c2ccc(Cl)c(Cl)c2)CC1	GLP1R inv ag inconclusive
C[C@@H](O[C@H]1OCCN(Cc2n[nH]c(=O)[nH]2)[C@@H]1c1ccc(F)cc1)c1cc(C(F)(F)F)cc(C(F)(F)F)c1	none (no result: RGS4 inh, GCN5L2 inh, PTHR1 ag, GLP1R cytotox, GLP1R inv ag)
CCN(CC)c1cc(C)c2cc(NC(=O)c3cccc(OC)c3)ccc2n1	GLP1R inv ag 10µM
CC[C@]12c3[nH]c4ccc(OC)cc4c3CCN1C(=O)C(CC(=O)NCc1cccc(C(F)(F)F)c1)C[C@@H]2C(=O)N1CCN(C(=O)c2ccco2)CC1 (stereo not given in full)	none
Cc1ccc(S(=O)(=O)NC(CC(C)C)C(=O)NCC(c2ccco2)N2CCCCC2)cc1 (stereo not given)	GLP1R inv ag 4.47µM
CCN(CC)CCNCC(O)(c1ccc(Cl)cc1)c1ccc(Cl)cc1	GLP1R inv ag 8.9µM
O=C(/C=C\Nc1cccc(F)c1)c1ccc2c(c1)OCO2	GLP1R inv ag 10µM
CCc1cc2ccccc2nc1SCC(=O)NC1CCCC1	GLP1R inv ag 10µM
CCN1c2ccccc2-n2cccc2C12CCN(C(=O)Nc1ccccc1Br)CC2	GLP1R inv ag 10µM (no result: GLP-1R agonist)
CC(=O)OCC(NC(=O)C(Cc1ccccc1)NC(=O)OC(C)(C)C)C1OC(n2cc(C)c(=O)[nH]c2=O)C(OC(C)=O)C1OC(C)=O (stereo not given)	none (no result: GCN5L2 inh, PTHR1 ag, GLP-1R agonist, GLP1R cytotox, GLP1R inv ag)
Cc1ccc2c(Sc3ccc(Cl)cc3)c(C(=O)N3CCC(C)CC3)[nH]c2c1	GLP1R inv ag 10µM (no result: GLP-1R agonist)
CCCCC(=O)NC(c1ccccc1Cl)c1c(O)ccc2ccccc12 (stereo not given)	GLP1R inv ag inconclusive
O=C(/C=C/c1ccccc1Cl)Nc1cccc(S(=O)(=O)NC2=NCCCCC2)c1	GLP1R inv ag 10µM
COC(=O)C1=C(C)Nc2nnnn2C1c1ccccc1Cl (stereo not given)	none
CN(C)S(=O)(=O)N1C(=O)c2ccccc2C1=O	none
Nc1nc(-c2ccc(Cl)cc2)c(S(=O)(=O)c2ccccc2)s1	GLP1R inv ag 8.91µM
O=C(CCl)N1CCN2C(=O)c3ccccc3C12c1ccc(Cl)cc1 (stereo not given)	GLP1R inv ag inconclusive
Cc1ccc(Sc2cncc3sc(C(N)=O)cc23)cc1	none (no result: RGS4 inh, PTHR1 ag, GLP-1R agonist, GLP1R cytotox, GLP1R inv ag)
O=C(C1CCCCC1)N(Cc1cccnc1)c1nc2c(F)cccc2s1	PTHR1 ag inconclusive, GLP1R inv ag 8.9µM (no result: GLP-1R agonist)
CNCCC=C1c2ccccc2C=Cc2ccccc21	GCN5L2 inh inconclusive, GLP1R inv ag 5µM
COc1cc(NC(=O)c2ccccc2)c(OC)cc1NC(=O)CN1C(=O)N(C)C2(CCCCC2)C1=O	none
Cc1ccc(-c2nc(CS(=O)CC(=O)NCCN3CCCC3)c(C)o2)cc1 (stereo not given)	none
COc1cccc(C2C(C(=O)c3cccs3)=C(O)C(=O)N2CCN2CCOCC2)c1OC (stereo not given)	none
COc1ccc(S(=O)(=O)n2nc(-n3c(C)ccc3C)c3c(F)cccc32)cc1OC	RGS4 inh inconclusive, GLP1R inv ag 10µM
O=C(Cn1cc(SCc2ccccc2)c2ccccc21)N1CCCCCC1	GLP1R inv ag inconclusive (no result: GLP-1R agonist)
O=C(c1ccco1)N1CCN(CCOCCOc2cccc3ccccc23)CC1	none

Bioassay records (PubChem BioAssay)
